Experimental data published in PubChem BioAssay (NCATS).
Results filed as inconclusive are left out. Values without a mark were called inactive. Calls follow the shape of the dose curve; as a rule, active = well fitted cell-killing curve with a large enough effect; inconclusive = small, poorly fitted or top-dose-only effect; inactive = no such curve, though single readings can be large or run the other way.

Assay: qHTS of pediatric cancer cell lines to identify multiple opportunities for drug repurposing: Primary screen for MG 63 (6-TG R) cells (AID 1347105); also: nearly all actives have a fitted effect of over 50% in size
Conditions: MG 63 (6-TG R) viability, CellTiter-Glo, 48 h; series mostly up to 46 µM; activity change, negative = cytotoxic: at the top concentration
Outline: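 Plated cells (500-1,000 per well, growth media) were allowed to settle for 5 hours, treated with compound dilutions for 48 hours, then lysed with CellTiter-Glo for 15 min at room temperature before luminescence reading.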
% is scaled to controls: 0 for no effect and ±100 for the full control effect.

| SMILES | activity change, negative = cytotoxic |
| --- | --- |
| Cc1cccc(C(=O)O)c1O | -18.4% |
| CCOc1cc(NC(C)=O)ccc1C(=O)OC | -10.7% |
| CCc1cccc(CC)c1NC(=O)CN(CC(=O)O)CC(=O)O | -25.2% |
| O=C1c2cccc(O)c2C(=O)c2c(O)cccc21 | 2.58% |
| CCCCCCCC(=O)OCC(O)CO (stereo not drawn) | -13.2% |
| Cn1cc(C(=O)[C@@H]2CCc3nc[nH]c3C2)c2ccccc21 | -29.7% |
| Cn1c([N+](=O)[O-])cnc1COC(N)=O | 44.8% |
| CC1CCN(CCCC(=O)c2ccc(F)cc2)CC1 | -18% |
| NS(=O)(=O)c1ccc(C(=O)O)cc1 | -0.775% |
| OCc1ccc(Cl)cc1Cl | -17.5% |
| CC(=O)Nc1ccc(C(=O)O)cc1 | -1.8% |
| CCCCCCCCCCCCCCCCCCO | -4.98% |
| CCCCCOC(=O)Nc1nc(=O)n([C@@H]2O[C@H](C)[C@@H](O)[C@H]2O)cc1F | -5.56% |
| CC(=O)NCc1c(I)c(NC(C)=O)c(I)c(C(=O)O)c1I | 7.87% |
| Cc1cc(=O)[nH]c(=S)[nH]1 | 6.59% |
| O=C(O)CCCc1ccccc1 | -6.34% |
| COC(=O)c1ccc(O)cc1 | -12.4% |
| CCOC(=O)[C@H](CCc1ccccc1)N[C@@H](C)C(=O)N1CCC[C@H]1C(=O)O | -7.21% |
| C[C@H]1COc2c(C3(N)CC3)c(F)cc3c(=O)c(C(=O)O)cn1c23 | 30.2% |

| SMILES | activity change, negative = cytotoxic |
| --- | --- |
| COc1nccnc1NS(=O)(=O)c1ccc(N)cc1 | -7.74% |
| NS(=O)(=O)c1cc2c(cc1C(F)(F)F)NCNS2(=O)=O | -26.7% |
| Cc1cccc(Nc2ccccc2C(=O)O)c1C | -12.8% |
| O=C(/C=C/c1ccc(O)c(O)c1)O[C@@H]1C[C@@](OC(=O)/C=C/c2ccc(O)c(O)c2)(C(=O)O)C[C@@H](O)[C@@H]1O | -7.24% |
| CN1CC(=O)NC1=N | -21% |
| N[C@@H](Cc1ccc(O)cc1)C(=O)O | -16.1% [at 9.22 µM] |
| CC1(C)S[C@@H]2[C@H](NC(=O)C(C(=O)O)c3ccccc3)C(=O)N2[C@H]1C(=O)O (stereo partly drawn) | -17.4% |
| CC(=O)OC[C@H]1O[C@@](COC(C)=O)(O[C@H]2O[C@H](COC(C)=O)[C@@H](OC(C)=O)[C@H](OC(C)=O)[C@H]2OC(C)=O)[C@@H](OC(C)=O)[C@@H]1OC(C)=O | -5.16% |
| OC[C@@H](O)[C@@H](O)[C@H](O)[C@H](O)CO | -6.37% |
| O=c1[nH]c2cc(C(F)(F)F)c(N3CCOCC3)cc2n(CP(=O)(O)O)c1=O | -20.5% |
| Cc1ncc(CO)c(CN)c1O | 1.38% |
| O=C(O)c1cc(=O)c2ccccc2o1 | -13.5% |
| COc1ccc(C(=O)NCc2ccc(OCCN(C)C)cc2)cc1OC | -20.8% |
| CC1CCc2cc(F)cc3c(=O)c(C(=O)O)cn1c23 (stereo not drawn) | -7.78% |
| NNC(=O)CP(=O)(c1ccccc1)c1ccccc1 | -11.2% |
| CN1CCCN=C1COC(=O)C(O)(c1ccccc1)C1CCCCC1 (stereo not drawn) | -0.697% |
| NS(=O)(=O)c1cc(C2(O)NC(=O)c3ccccc32)ccc1Cl (stereo not drawn) | 2.14% |
| Cc1ccsc1/C=C/C1=NCCCN1C | 23.5% |
| CC(=O)Nc1ccc(OCCOCCOc2ccc(NC(C)=O)cc2)cc1 | -15.1% |
